Screening data deposited in PubChem BioAssay by National Center for Advancing Translational Sciences (NCATS).
The entries come from a sample that favours hits as a whole.
AMA1-RON2 inh – AMA1-RON2 (P. falciparum) interaction inhibition; Potency, µM (top dose mostly 58.2 µM), actives largely listed as inhibitors; AID 720542; AlphaScreen AMA1-biotinylated RON2 peptide binding; 360,000 tested, 0.2% active; active = well fitted inhibition curve with a large enough effect; inconclusive = small, poorly fitted or top-dose-only effect; inactive = no such curve, though single readings can be large or run the other way; note: nearly all actives have a fitted effect of over 45% in size
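AMA1 (3D7) with his tag at 25 nM final met compounds first, then biotinylated RON2 peptide at 25 nM; detection used donor plus acceptor beads, 10 µg/mL apiece, read by AlphaScreen after 30 min at room temperature.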
CHX counter – counter-screen for Shiga toxin inhibitors: cycloheximide protein synthesis inhibition; AID 2314; 300,000 tested, 12% active; max response, %; cell reporter, cycloheximide protein synthesis inhibition counterscreen; in the data active = max response mostly above about 13%, no sharp cut-off; inactive = mostly below about 14%; note: read at 38.3 µM for the half of the compounds with a filed dose
MARV entry inh – Marburg virus entry inhibition; Marburg virus pseudotyped entry inhibition, cell reporter; Potency, µM (top dose mostly 37.8 µM), hits mostly inhibitors; 300,000 tested, 1.8% active; AID 540276; calls by dose curve; tested in HEK293 cells
Shiga inhibitor – inhibitors of Shiga toxin in Vero cells | inhibition, % at 38.7 µM | Vero cells, Shiga toxin protein synthesis inhibition reporter | 290,000 tested, 9.2% active; in the data active = inhibition mostly above about 28%, no sharp cut-off; inactive = mostly below about 43%
Lassa entry inh – blocks Lassa virus binding to or entry into cells. 300,000 tested, 1.2% active. AID 540256. Potency, µM (titrated, usually from 37.9 µM), hits mostly inhibitors. Lassa virus pseudotype entry inhibition, cell reporter; calls by dose curve; tested in HEK293 cells; note: nearly all actives have a fitted effect of over 50% in size
A number is an active result; – = inactive; ? = inconclusive; · = not tested or not shown; + = active, no number; ! = not confirmed by another sample; [ ] = remark or other dose.

SMILES	AMA1-RON2 inh	CHX counter	MARV entry inh	Shiga inhibitor	Lassa entry inh
O=C(Nc1cccc(S(=O)(=O)N2CCOCC2)c1)c1ccc2ccccc2n1	–	30	·	–	·
CCOC(=O)c1noc2ncn(CC(=O)Nc3ccc(OC)c(Cl)c3)c(=O)c12	·	·	·	·	–
COc1cccc(/C=C2\SC(=O)N(CC(=O)NCCCn3ccnc3)C2=O)c1	–	–	–	29	–
CCC1(C(N)=O)CC2C=CC1C2 (centres undefined)	–	·	–	·	–
CCC(=O)NC(=S)Nc1cccc(NC(=O)c2ccco2)c1	–	–	–	–	–
Cc1ccc(O)c(NC(=O)c2onc(C)c2Cl)c1	–	30	–	66	·
CN(c1ccc(F)cc1)S(=O)(=O)c1ccc(Cl)c(C(=O)OCC(=O)NCc2ccco2)c1	–	–	·	–	·
Cc1cc(Nc2ccccc2)n(C(=O)c2ccc(Cl)cc2)n1	–	35	–	72	?
O=C(NCc1ccccn1)Nc1ccc(Br)cc1	–	12.5	·	28.8	·
C#CCSc1nnc(-c2cccc3ccccc23)o1	–	·	?	·	–
COc1ccc2oc(C)c(C(=O)c3ccc(C)cc3)c2c1	–	22	·	36	·
Cc1cccc(-c2noc(-c3ccccc3C(=O)NCc3ccco3)n2)c1	–	75	–	–	–
COc1ccc2c(c1)c1c(c(=O)n(-c3ccc(OC)c(OC)c3)c(=O)n1CC(=O)N1CCCC1)n2C	·	·	·	·	–
Cc1ccc(C(=O)NCCSc2snnc2C)cc1	–	54	?	71	–
Cc1noc(-c2ccc(N3CCC(C)CC3)c([N+](=O)[O-])c2)n1	·	·	?	·	–
CC1(C)[C@H]2CC[C@]1(C)[C@H](OC(=O)CC(=O)O)C2	·	·	–	·	·
Cc1occc1C(=O)Nc1sc2c(c1C(N)=O)CCCCC2	–	29	?	62	?
COc1ccc(-c2nc3ccccc3nc2-c2ccccc2)cc1	–	–	–	–	–
Cc1cccc(-n2ncc3c(NCc4ccc5c(c4)OCO5)ncnc32)c1	–	18	–	97	–
COc1ccc2[nH]c(=O)c(CN(Cc3cccs3)Cc3nnnn3C(C)(C)C)cc2c1	–	–	18.3µM!	–	–
Cc1ccc(-n2ncc(-c3nn[nH]n3)c2N)cc1	–	–	–	–	–
COc1ccc(-c2noc(-c3ccccc3F)n2)cc1	–	51	·	91	·
O=C(Nc1cccc(-c2cn3c(n2)SCC3)c1)c1ccc2c(c1)OCO2	–	–	?	116.3	–
Cc1cccc(C)c1NC(=O)CN(Cc1ccc(Br)cc1)S(=O)(=O)c1ccccc1	·	·	?	·	–
CC(=O)c1ccc(OCc2cc(C(=O)N3CCN(c4ccccc4)CC3C)no2)cc1 (centres undefined)	–	47.7	·	53.1	·
SMILES	AMA1-RON2 inh	CHX counter	MARV entry inh	Shiga inhibitor	Lassa entry inh
CC(C)(C)c1ccc(C(=O)NCC(=O)OCC(=O)Nc2ccccc2[N+](=O)[O-])cc1	–	41	–	45	–
Cn1nc(/C=C/c2ccccc2)ccc1=O	–	28	?	86	–
Cc1ccc(-c2cc(C(=O)N3CCN(c4ccc(F)cc4)CC3)c3ccccc3n2)o1	–	29	?	–	?
CCN(CC)C(=O)Oc1ccc2c(=O)c(-c3ccc(OC)cc3)coc2c1	–	45	–	83	–
Oc1ccc(-c2nc3ccccn3c2NCc2ccc3c(c2)OCO3)cc1	–	24.5	–	–	–
CCOc1cc(CNc2ccc(N(C)C)cc2)cc(Br)c1OCC(=O)NC(C)(C)C	25µM	36	–	38	?
CCOC(=O)c1ccccc1NC(=O)C1CCCO1 (centres undefined)	–	–	·	–	·
CC(C)c1ccc(C(=O)NNC(=O)C2CC=CCC2C(=O)O)cc1 (centres undefined)	–	28	?	64	–
COc1cc2c(c(OC)c1)[C@H](C=Cc1ccccc1)[C@@H]([C@H](O)CO)OC2	·	·	–	·	·
Cc1ccc(CCNC(=O)Cn2ncc3c(=O)oc4ccccc4c32)cc1	·	·	–	·	–
O=C(N/N=C/c1cn(-c2ccccc2)nc1-c1cccnc1)c1ccccc1	–	–	?	–	–
COC(=O)C1CCN(C(=O)/C(C)=C\c2ccccc2)CC1	–	–	–	–	–
CC(C)CC(=O)N(c1nnc(-c2cccnc2)s1)C1CCCC1	–	11	–	–	–
Cc1ccc(NC(=O)C2(C)CCN2C(=O)Cc2ccc(C(C)C)cc2)cc1 (centres undefined)	–	·	·	·	·
COc1ccc(-c2nnc(Nc3nc4c(OC)cccc4s3)o2)cc1	–	–	–	–	–
O=C(Nc1ccc(F)cc1F)c1cc2ccccc2oc1=O	–	20	·	53	·
CCN(CC)c1ccc(/C=N/NC(=O)c2ccccn2)cc1	–	26	?	44	11µM
Cc1ccc(OCCn2nnc3sc4c(c3c2=O)CCC(C)C4)cc1 (centres undefined)	·	·	?	·	–
C#CCSc1nnc(-c2ccc(C)cc2)o1	–	39	?	73	?
Cc1ccc(NC(=O)CNc2ccccc2CN(C)C2CCCCC2)cc1	–	–	·	–	·
CCN(CC)c1ccc(NC(=S)NC(=O)c2cccs2)cc1	?	46.2	·	87.6	·
O=S1(=O)C2CC3C=CC2(CN1Cc1cccc(F)c1)O3 (centres undefined)	·	–	·	–	·
Cc1ccc(S(=O)(=O)N2CCC(C(=O)N3CCCC3C(=O)N[C@@H](CC(C)C)C(=O)NCC(N)=O)CC2)cc1 (some centres undefined)	–	–	·	–	·
CC1(C(=O)Nc2cccc3c2CCCC3)CCN1C(=O)c1cccc(F)c1 (centres undefined)	–	·	·	·	·
O=C(c1csc(Nc2ccccc2Cl)n1)N1CCCC1	–	53	?	108	–
SMILES	AMA1-RON2 inh	CHX counter	MARV entry inh	Shiga inhibitor	Lassa entry inh
N/C(=N\OC(=O)Cc1cccs1)c1cccc([N+](=O)[O-])c1	–	25.6	–	43.9	?
COc1ccc(C(O)c2nc(-c3cccc(CO)c3)cs2)cc1 (centres undefined)	–	·	·	·	·
COc1cc(NC2c3ccccc3C(=O)N2Cc2ccc3c(c2)OCO3)cc(OC)c1OC (centres undefined)	–	–	·	–	·
COc1ccc(S(=O)(=O)c2cn(Cc3ccccc3)c3cc(N4CCCC4)c(F)cc3c2=O)cc1	·	·	·	·	–
Cn1nnnc1Sc1ncnc2scc(-c3ccccc3)c12	–	–	7.1µM	–	?
CCOc1cc(CNc2ccc(N3CCN(C(C)=O)CC3)cc2)cc(Br)c1OC	?	–	–	–	–
O=C(CSc1nc(C2CC2)nc2ccccc12)N1CCCCC1	–	–	?	–	–
CN1CCN(C2=Cc3cc(Cl)ccc3Sc3cc(F)ccc32)CC1	?	–	?	–	10µM
Cc1ccc(C(=O)O)cc1NC(=S)NC(=O)c1ccc([N+](=O)[O-])c(C)c1	–	–	·	–	·
Cc1oc2ccc(O)cc2c1C(=O)OC(C)C	–	22	–	–	–
CCOC(=O)c1ccc(NC(=O)c2oc3ccc4c(c3c2C)C(=O)CC(C)(CC)O4)cc1 (centres undefined)	·	·	?	·	–
O=C1C2CCN(CC2)C1Cc1ccc(OCc2ccccc2)cc1 (centres undefined)	–	23	?	–	–
